This is an account of results in ChEMBL document CHEMBL2218924, “A broad activity screen in support of a chemogenomic map for kinase signalling research and drug discovery” (Biochem J, 2013).

Assay [1] concerns the target T1, Ephrin type-A receptor 3 (Homo sapiens) (UniProt P29320).
T1 sequence (whole entry): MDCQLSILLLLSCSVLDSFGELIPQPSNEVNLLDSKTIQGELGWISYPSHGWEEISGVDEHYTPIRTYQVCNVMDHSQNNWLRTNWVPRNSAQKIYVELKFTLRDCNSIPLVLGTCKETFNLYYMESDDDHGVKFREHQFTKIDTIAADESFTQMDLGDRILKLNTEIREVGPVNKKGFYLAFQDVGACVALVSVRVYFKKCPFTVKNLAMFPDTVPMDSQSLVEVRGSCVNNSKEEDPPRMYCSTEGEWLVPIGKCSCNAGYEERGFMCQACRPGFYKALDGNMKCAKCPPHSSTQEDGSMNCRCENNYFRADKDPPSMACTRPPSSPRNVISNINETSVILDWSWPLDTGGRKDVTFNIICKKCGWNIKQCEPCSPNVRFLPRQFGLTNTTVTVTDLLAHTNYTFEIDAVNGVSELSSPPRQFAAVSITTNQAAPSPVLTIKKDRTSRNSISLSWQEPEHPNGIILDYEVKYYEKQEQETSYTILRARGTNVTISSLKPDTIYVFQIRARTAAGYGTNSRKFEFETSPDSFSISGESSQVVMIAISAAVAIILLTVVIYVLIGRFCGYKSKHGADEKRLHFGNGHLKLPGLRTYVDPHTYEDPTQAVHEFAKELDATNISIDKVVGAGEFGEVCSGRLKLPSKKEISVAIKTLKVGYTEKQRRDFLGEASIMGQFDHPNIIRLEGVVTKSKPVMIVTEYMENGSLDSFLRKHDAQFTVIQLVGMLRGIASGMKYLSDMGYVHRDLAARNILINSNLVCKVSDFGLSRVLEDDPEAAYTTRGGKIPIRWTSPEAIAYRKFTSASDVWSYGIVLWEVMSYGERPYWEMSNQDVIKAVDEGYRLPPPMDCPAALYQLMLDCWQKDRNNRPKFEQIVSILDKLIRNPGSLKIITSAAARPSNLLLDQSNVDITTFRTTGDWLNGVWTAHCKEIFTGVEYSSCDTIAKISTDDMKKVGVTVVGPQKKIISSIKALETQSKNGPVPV
To be noted: at 10 µM.

Assay [2] concerns the target Ephrin type-A receptor 4 (Homo sapiens) (UniProt P54764). To be noted: at 1 µM.
Assay [3] shares this target. To be noted: at 10 µM.
Assay [4] addresses Ephrin type-A receptor 5 (Homo sapiens) (UniProt P54756). To be noted: at 1 µM.
Assay [5] shares this target. To be noted: at 10 µM.
In assay [6] the target is Ephrin type-A receptor 7 (Homo sapiens) (UniProt Q15375). To be noted: at 1 µM.
Assay [7] shares this target. To be noted: at 10 µM.
Assay [8] has as its target T2, Ephrin type-A receptor 8 (Homo sapiens) (UniProt P29322).
T2 sequence (whole entry): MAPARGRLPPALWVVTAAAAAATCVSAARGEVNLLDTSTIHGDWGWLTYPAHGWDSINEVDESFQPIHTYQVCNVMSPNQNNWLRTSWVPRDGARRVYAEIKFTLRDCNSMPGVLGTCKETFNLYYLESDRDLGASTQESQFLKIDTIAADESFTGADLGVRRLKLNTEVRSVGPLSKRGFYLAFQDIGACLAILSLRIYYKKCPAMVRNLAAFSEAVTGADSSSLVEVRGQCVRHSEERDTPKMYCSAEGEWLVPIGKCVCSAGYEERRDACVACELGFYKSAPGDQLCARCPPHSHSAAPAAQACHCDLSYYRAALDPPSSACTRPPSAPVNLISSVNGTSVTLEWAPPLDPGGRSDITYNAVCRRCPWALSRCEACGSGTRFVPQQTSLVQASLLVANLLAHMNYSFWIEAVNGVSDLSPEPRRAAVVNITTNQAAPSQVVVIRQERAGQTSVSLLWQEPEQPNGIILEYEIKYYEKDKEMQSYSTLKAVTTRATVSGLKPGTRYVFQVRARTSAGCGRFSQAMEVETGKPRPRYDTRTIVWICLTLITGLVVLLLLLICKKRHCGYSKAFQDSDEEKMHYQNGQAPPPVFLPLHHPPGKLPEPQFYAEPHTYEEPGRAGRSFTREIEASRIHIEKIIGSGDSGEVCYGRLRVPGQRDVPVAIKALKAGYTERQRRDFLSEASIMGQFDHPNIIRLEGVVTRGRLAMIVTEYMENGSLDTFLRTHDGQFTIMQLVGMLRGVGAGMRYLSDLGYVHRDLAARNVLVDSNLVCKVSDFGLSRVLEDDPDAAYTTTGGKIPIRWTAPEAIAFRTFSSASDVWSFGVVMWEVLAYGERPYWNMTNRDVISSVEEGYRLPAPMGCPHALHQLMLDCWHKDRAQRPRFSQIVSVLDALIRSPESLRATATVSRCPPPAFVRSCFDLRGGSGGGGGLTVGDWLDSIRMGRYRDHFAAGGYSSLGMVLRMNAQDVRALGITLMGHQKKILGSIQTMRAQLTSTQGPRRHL
To be noted: at 1 µM.

The target of assay [9] is T2, Ephrin type-A receptor 8 (Homo sapiens). To be noted: at 10 µM.
In assay [10] the target is T3, Ephrin type-B receptor 1 (Homo sapiens) (UniProt P54762).
T3 sequence (whole entry): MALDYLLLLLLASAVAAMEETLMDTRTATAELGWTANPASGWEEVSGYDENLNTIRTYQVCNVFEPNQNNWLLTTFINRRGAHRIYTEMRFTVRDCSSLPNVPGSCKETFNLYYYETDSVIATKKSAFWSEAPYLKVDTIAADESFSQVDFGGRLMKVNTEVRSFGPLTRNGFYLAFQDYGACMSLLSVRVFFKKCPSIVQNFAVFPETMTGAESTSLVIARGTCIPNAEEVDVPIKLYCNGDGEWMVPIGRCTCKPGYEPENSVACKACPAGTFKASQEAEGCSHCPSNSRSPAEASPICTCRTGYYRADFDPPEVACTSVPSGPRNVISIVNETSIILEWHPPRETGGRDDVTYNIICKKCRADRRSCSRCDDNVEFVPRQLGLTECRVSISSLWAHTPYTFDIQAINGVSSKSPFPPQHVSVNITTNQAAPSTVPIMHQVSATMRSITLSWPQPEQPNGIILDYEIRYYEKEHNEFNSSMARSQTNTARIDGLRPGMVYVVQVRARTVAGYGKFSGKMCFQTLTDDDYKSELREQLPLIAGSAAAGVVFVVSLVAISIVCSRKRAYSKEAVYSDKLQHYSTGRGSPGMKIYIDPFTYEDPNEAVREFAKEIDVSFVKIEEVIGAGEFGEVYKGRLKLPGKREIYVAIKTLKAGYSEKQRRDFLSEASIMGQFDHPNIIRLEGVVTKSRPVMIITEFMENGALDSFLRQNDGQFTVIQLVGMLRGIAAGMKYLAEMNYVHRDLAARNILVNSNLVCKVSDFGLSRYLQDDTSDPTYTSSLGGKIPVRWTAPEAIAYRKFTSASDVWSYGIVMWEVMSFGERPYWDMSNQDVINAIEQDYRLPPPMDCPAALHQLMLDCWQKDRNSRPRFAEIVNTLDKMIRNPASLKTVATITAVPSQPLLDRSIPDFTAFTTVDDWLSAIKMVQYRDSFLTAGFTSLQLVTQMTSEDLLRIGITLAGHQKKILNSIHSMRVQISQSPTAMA
To be noted: at 1 µM.

Broadly, the residual activity is the signal under treatment as a percentage of the control signal.

Sequence of Ephrin type-A receptor 4 (Homo sapiens) (P54764 whole entry): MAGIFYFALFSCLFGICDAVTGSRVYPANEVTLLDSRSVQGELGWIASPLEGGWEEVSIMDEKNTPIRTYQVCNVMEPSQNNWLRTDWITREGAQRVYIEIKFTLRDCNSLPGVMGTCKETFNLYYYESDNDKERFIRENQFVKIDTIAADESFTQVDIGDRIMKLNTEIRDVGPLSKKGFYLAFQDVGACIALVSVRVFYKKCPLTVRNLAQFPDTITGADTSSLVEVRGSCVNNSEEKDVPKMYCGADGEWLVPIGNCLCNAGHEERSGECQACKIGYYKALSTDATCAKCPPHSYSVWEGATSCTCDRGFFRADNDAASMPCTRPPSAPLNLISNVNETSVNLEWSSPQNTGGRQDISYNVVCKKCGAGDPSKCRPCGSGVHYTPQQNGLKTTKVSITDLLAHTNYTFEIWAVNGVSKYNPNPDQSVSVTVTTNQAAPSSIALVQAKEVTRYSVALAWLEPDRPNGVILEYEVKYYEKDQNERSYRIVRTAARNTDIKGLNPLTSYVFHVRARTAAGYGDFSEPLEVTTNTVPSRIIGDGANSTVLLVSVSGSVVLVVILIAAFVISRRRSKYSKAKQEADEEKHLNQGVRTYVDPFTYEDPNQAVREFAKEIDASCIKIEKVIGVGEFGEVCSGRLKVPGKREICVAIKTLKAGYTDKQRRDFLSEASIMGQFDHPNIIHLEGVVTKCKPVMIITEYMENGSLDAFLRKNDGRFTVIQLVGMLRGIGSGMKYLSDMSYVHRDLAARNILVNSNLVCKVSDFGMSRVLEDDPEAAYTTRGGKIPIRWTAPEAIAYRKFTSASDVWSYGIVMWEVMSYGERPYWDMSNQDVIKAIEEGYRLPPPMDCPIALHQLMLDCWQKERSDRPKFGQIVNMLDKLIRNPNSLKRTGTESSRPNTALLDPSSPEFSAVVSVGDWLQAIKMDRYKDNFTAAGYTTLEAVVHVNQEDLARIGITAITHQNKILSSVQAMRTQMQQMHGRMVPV
Sequence of Ephrin type-A receptor 7 (Homo sapiens) (Q15375 28-998 limits assumed): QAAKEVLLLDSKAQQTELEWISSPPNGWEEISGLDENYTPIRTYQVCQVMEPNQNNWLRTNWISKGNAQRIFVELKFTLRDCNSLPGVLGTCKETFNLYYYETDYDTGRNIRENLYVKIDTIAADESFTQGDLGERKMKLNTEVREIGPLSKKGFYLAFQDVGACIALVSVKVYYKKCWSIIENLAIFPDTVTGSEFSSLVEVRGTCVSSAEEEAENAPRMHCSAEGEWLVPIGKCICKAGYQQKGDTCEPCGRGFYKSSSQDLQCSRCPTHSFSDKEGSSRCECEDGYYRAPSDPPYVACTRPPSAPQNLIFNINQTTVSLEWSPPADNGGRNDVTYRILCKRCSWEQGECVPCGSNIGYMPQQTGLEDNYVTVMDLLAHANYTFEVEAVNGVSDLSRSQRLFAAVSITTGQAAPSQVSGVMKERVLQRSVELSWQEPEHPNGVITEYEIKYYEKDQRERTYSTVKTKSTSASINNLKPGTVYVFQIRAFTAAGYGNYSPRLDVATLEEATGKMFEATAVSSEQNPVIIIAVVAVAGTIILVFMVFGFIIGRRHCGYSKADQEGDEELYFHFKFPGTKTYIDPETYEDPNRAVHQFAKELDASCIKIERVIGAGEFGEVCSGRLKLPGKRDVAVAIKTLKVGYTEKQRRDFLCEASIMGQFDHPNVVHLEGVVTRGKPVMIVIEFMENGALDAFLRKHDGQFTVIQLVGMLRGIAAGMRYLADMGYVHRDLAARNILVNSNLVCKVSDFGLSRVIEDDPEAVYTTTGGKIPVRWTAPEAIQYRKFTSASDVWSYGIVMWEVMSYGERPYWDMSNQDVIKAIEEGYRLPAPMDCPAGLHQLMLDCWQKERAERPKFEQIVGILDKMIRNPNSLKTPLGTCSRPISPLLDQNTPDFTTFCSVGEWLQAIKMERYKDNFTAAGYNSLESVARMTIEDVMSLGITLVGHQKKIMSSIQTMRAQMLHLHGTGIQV
Sequence of Ephrin type-A receptor 5 (Homo sapiens) (P54756 whole entry): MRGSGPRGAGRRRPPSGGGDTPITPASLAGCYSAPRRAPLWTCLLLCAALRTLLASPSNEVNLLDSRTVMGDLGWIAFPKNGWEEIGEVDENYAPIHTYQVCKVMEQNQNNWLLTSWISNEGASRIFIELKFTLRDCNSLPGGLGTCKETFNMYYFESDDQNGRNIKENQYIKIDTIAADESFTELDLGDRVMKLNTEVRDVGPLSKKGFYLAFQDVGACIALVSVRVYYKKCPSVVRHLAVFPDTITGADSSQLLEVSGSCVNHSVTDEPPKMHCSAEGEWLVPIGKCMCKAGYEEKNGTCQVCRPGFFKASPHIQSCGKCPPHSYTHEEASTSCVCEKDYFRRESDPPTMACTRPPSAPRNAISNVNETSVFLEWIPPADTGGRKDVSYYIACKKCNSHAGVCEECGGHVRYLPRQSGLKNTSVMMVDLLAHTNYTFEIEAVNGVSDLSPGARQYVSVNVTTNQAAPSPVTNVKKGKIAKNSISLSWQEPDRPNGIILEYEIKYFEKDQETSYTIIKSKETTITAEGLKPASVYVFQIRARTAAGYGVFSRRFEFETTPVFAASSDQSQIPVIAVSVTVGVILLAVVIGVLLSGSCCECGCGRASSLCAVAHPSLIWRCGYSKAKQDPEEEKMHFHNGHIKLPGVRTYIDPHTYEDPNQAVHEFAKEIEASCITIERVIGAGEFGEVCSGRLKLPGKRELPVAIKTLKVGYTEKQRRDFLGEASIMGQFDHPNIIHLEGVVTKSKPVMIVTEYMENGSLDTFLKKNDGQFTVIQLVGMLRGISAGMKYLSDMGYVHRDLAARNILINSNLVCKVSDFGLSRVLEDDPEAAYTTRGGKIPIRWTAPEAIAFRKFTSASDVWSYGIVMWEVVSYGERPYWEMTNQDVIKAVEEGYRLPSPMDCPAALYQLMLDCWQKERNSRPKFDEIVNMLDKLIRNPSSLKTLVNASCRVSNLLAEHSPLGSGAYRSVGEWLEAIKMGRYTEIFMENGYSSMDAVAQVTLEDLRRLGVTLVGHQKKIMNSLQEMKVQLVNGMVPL

Take `Oc1ccc(-c2nc(-c3ccc(F)cc3)c(-c3ccncc3)[nH]2)cc1`: the residual activity is 81% in assay [1]; 117% in assay [2]; 87% in [3]; 103% in [4]; 56% in [5]; 103% in assay [6]. For the same molecule, the residual activity in assay [7] came to 58%; in assay [8], 93%; in assay [9], 45%; in [10] it was 115%.
